Hits are enriched below; roughly 1.4% of the tested compounds scored in any of these assays.
TrxR1 substrate: rat thioredoxin reductase 1 substrate activity | O89049 | purified TrxR1 substrate turnover, NADPH consumption readout | Potency, µM (highest dose often 114 µM), without a hit: at the highest dose activity change, negative = substrate turnover | hit rate 0.01% among 390,000; further: potency means the concentration at half of the fitted maximal effect; on the % scale 0 is the no-effect control and ±100 the full control effect; nearly all actives have a fitted effect of over 50% in size
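Rat TrxR1, dispensed at 90 nM, was prereduced with 400 uM NADPH (final) for 5 min at ~22 deg C, then incubated with compound 15 min before 400 uM selenite. A first-read NADPH fluorescence drop versus no-compound background flagged substrates.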
GLS inhibitor: blocks human kidney-isoform glutaminase activity | O94925 | GLS enzymatic activity, qHTS titration | Potency, µM (titrated, usually from 45.5 µM), inactives show at the top dose activity change, negative = inhibition, most hits filed as inhibitors | hit rate 0.21% among 410,000 | AID 624170; further: potency means the concentration at half of the fitted maximal effect; on the % scale 0 is the no-effect control and ±100 the full control effect
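Glutamate formation by hKGA was monitored fluorometrically using coupled glutamate oxidase, HRP and Amplex Red. Substrate was added as 1 mM L-glutamine solution; incubation was 30 min at RT after an initial read.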
PKM2 activator: activators of human pyruvate kinase M2. hit rate 0.34% among 260,000. purified PKM2, Kinase-Glo ATP luminescence, activation; response scale: 0% is enzyme alone, no compound. Potency, µM (doses to about 57.5 µM), without a hit: top-dose activation, hits mostly activators; further: potency means the concentration at half of the fitted maximal effect; on the % scale 0 is the no-effect control and ±100 the full control effect; nearly all actives have a fitted effect of over 55% in size
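ATP formation by purified human PK-M2, quantified via coupled luciferase luminescence after 1 h at room temperature with 0.1 mM ADP and 0.5 mM PEP final.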
LDHA block: blocks human lactate dehydrogenase A; hit rate 0.15% among 480,000; P00338; AID 1347041; purified LDHA, NADH/diaphorase-resazurin fluorescence; active compounds read low; activity change, % (values are at about 110 or 230 µM); in the data active means activity change below about -30%; inconclusive means mostly about -25% to -30%;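 further: plate controls were DMSO wells for no effect and wells without enzyme for full effect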
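Enzyme activity of human lactate dehydrogenase 5 (2 nM; 0.06 mM NADH, 0.2 mM pyruvate, 5 min, RT) is measured via a resazurin/diaphorase fluorescence readout of residual NADH.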
rTrxR1 inhibitor: inhibitors of rat thioredoxin reductase 1; recombinant rTrxR1, NADPH fluorescence consumption, selenite substrate; AID 588453; hit rate 1% among 390,000; Potency, µM (highest dose often 114 µM), for inactives: at the highest dose activity change, negative = inhibition, most hits filed as inhibitors; further: potency means the concentration at half of the fitted maximal effect; on the % scale 0 is the no-effect control and ±100 the full control effect; nearly all actives have a fitted effect of over 65% in size
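Rat TrxR1 (90 nM in the dispensed reagent) was pre-reduced with 400 uM NADPH for 5 min at room temperature, then incubated with compound for 15 min. After 400 uM selenite was added, NADPH fluorescence (Ex 340/Em 450 nm) was followed for 8 min.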
mIDH1 inhibitor: blocks human mutant IDH1 R132H enzyme; O75874; IDH1-R132H enzyme, NADPH consumption, diaphorase/resazurin fluorescence; Potency, µM (top dose mostly 76.6 µM), without a hit: at the highest dose activity change, negative = inhibition, hits mostly inhibitors; hit rate 0.093% among 390,000; AID 602179; further: potency means the concentration at half of the fitted maximal effect; on the % scale 0 is the no-effect control and ±100 the full control effect; nearly all actives have a fitted effect of over 65% in size
Target sequence (O75874 whole entry R132H, stated change not applied): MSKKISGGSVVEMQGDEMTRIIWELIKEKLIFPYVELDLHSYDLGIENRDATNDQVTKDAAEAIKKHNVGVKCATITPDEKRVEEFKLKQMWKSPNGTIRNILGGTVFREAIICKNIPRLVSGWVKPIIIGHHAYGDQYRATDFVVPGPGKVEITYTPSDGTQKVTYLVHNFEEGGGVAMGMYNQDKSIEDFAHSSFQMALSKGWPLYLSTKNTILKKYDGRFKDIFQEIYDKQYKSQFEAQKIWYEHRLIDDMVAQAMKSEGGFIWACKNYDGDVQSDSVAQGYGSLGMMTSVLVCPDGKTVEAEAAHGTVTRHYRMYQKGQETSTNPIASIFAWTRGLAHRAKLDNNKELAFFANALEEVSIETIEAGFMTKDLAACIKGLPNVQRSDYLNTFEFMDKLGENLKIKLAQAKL
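IDH1-R132H (0.5 ug/mL dispensed) in pH 7.5 Tris buffer was preincubated 30 min with compound, then given a substrate mix of 0.016 mM NADPH and 2 mM alpha-KG for 80 min at room temperature; remaining NADPH was read by diaphorase/resazurin fluorescence.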
Resorufin autofl: autofluorescence interference, mutant IDH1 hit counter-screen; shares compounds with mIDH1 inhibitor; Resorufin detection reagent fluorescence interference, cell-free; inhibition of signal, % at 51.2 µM; 750 tested, under 10 active; AID 623980;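 further: 0% = wells with normal resorufin and full inhibition = wells lacking resorufin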
IDH1 WT: wild-type IDH1 (human) inhibition counterscreen; AID 623995; shares compounds with mIDH1 inhibitor; hit rate 9% among 750; Potency, µM (doses to about 115 µM), for inactives: at the top dose activity change, negative = inhibition, usual class: inhibitors; WT IDH1 enzyme, NADPH diaphorase/resazurin fluorescence;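 further: potency means the concentration at half of the fitted maximal effect; 0% = full WT IDH1 enzyme control and full inhibition = no enzyme wells; nearly all actives have a fitted effect of over 55% in size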
Target sequence (O75874 whole entry, looked up): as the sequence (O75874 whole entry R132H, stated change not applied) above, with H132R counted along it
mIDH1 confirm: mutant IDH1 (human) inhibition, confirmed | shares compounds with mIDH1 inhibitor | IDH1 R132H enzyme, NADPH diaphorase/resazurin fluorescence | Potency, µM (doses to about 76.6 µM), inactives show at the top dose activity change, negative = inhibition, hits mostly inhibitors | hit rate 83% among 750 | AID 624002; further: potency means the concentration at half of the fitted maximal effect; nearly all actives have a fitted effect of over 50% in size
Starred values were filed as active, the others as inactive; ? = inconclusive; nt = no result given; [ ] = dose if it differs, or a comment. Unless noted, the call rests on the fitted dose curve; in most records, active means well fitted curve in the direction sought with a large enough effect; inconclusive means small, poorly fitted or top-dose-only effect, or another doubt; inactive means no such curve, though single readings can be large; an effect the other way counts as inactive or inconclusive.

SMILES	TrxR1 substrate	GLS inhibitor	PKM2 activator	LDHA block	rTrxR1 inhibitor	mIDH1 inhibitor	Resorufin autofl	IDH1 WT	mIDH1 confirm
CC(=O)N1CCc2c(sc3c2c(=O)n(CCc2ccccc2)c(=O)n3Cc2ccccc2C)C1	-4%	-6%	nt	0	23%	13µM*	-11	1%	11µM*
O=S(=O)(Nc1ccc(S(=O)(=O)Nc2nccs2)cc1)c1ccc(Br)cc1	-1%	25%	18%	-3	29%	?	2	8%	40µM*
CCN(CC)S(=O)(=O)c1ccc(NC(=O)CSc2nc3ccccc3n2CC)cc1	nt	nt	nt	5	nt	nt	nt	nt	nt
NC(=O)c1cc(Cc2ccccc2)sc1NC(=O)c1ccncc1	nt	nt	nt	-1	nt	nt	nt	nt	nt
Cc1noc(NS(=O)(=O)c2ccc(NS(=O)(=O)c3ccc(C(C)(C)C)cc3)cc2)c1C	nt	-1%	nt	-2	nt	40µM*	9	-7%	11µM*
CCCC(NC(=O)CCc1c(C)c2cc3c4c(oc3c(C)c2oc1=O)CCCC4)C(=O)O (stereo not given)	12%	13%	nt	0	-8%	41µM*	0	-9%	28µM*
CCCCN(CC)C(=O)NNC(=O)C(C)Oc1ccc(C#N)cc1 (stereo not given)	nt	nt	nt	5	nt	nt	nt	nt	nt
O=C(NC1CCCCC1)C(c1cccs1)N(C(=O)c1ccco1)c1ccc2c(c1)OCCO2 (stereo not given)	-12%	10%	-4%	9	-4%	?	-1	-20%	?
O=C1c2[nH]nc(-c3ccccc3O)c2C(c2cccc(Cl)c2)N1CC1CCCO1 (stereo not given)	5%	17%	1%	4	16%	?	10	0%	40µM*
CC(C)Cc1ccc(CN2CCCC(NC(=O)CCN3CCCCC3=O)C2)cc1 (stereo not given)	1%	-7%	nt	0	4%	9%	nt	nt	nt
CC(=O)N1c2ccc(Cl)cc2C2C=CCC2C1c1cccc2ccccc12 (stereo not given)	-2%[11.4 µM]	-12%	11%	1	-2%	15µM*	11	40µM*	6.3µM*
Cc1cccc(N2CCN(C(=O)CN3CCOc4ccccc43)CC2C)c1 (stereo not given)	4%	24%	-2%	18	?	1%	nt	nt	nt
Cc1cc(NC(=O)CCCC(=O)N(c2ccccc2)C(C(=O)NC2CCCCC2)c2cccs2)no1 (stereo not given)	2%	-2%	-2%	-1	0%	?	1	9%	20µM*
CC(C(=O)Nc1ccc2c(c1)OCO2)N(C)CC(=O)Nc1ccccc1Cl (stereo not given)	0%	0%	nt	-3	28%	-8%	nt	nt	nt
CC(C)CC(=O)C(C#N)C(=O)NCc1ccccc1 (stereo not given)	nt	nt	nt	2	nt	nt	nt	nt	nt
COc1ccccc1Nc1ccc([N+](=O)[O-])cc1N	-7%	42%	2%	0	-3%	16%	nt	nt	nt
Cc1ccc(C(C(=O)NC2CCCCC2)N(Cc2ccco2)C(=O)C2COc3ccccc3O2)o1 (stereo not given)	-7%	5%	-18%	-2	10%	?	0	-3%	13µM*
Cc1ccc(-c2ccc(/C=C3\C(=O)ON=C3c3ccccc3)o2)c([N+](=O)[O-])c1	-8%[57.1 µM]	56%	28µM*	-15	11µM*	52µM*	7	79µM*	35µM*
Cc1cc(=O)[nH]c(SCC(=O)Nc2ncc(S(=O)(=O)c3ccc([N+](=O)[O-])cc3)s2)n1	-7%[57.1 µM]	5%	28%	2	-18%[57.1 µM]	?	4	?	-17%
Cn1c(=O)c2[nH]c(-c3cccc(O)c3)nc2n(C)c1=O	nt	nt	nt	21	nt	nt	nt	nt	nt
CC(NC(=O)CSc1ccccc1F)c1nc2ccccc2[nH]1 (stereo not given)	nt	nt	nt	-4	nt	nt	nt	nt	nt
CCOc1ccccc1N(C(=O)c1snc(C(N)=O)c1N)C(C(=O)NC1CCCC1)c1ccco1 (stereo not given)	10%	23%	-4%	-8	-8%	?	3	2%	40µM*
CCn1c2ccccc2c2c3ncc4cccn4c3ccc21	23%	3%	3%	17	-15%	?	7	45µM*	14µM*
CCOc1ccc(C2Nc3ccccc3C(=O)N2C2CC2)cc1OC (stereo not given)	nt	nt	nt	11	nt	nt	nt	nt	nt
CC1(C)CC(=O)c2sc(NC(=O)CCS(=O)(=O)c3ccccc3)nc2C1	7%[57.1 µM]	4%	-11%	-8	6%[57.1 µM]	-4%	nt	nt	nt
SMILES	TrxR1 substrate	GLS inhibitor	PKM2 activator	LDHA block	rTrxR1 inhibitor	mIDH1 inhibitor	Resorufin autofl	IDH1 WT	mIDH1 confirm
CCc1ccc(Sc2cc(C(=O)NC(C)CC)c3ccccc3n2)cc1 (stereo not given)	-6%[57.1 µM]	2%	nt	3	9%[57.1 µM]	?	-5	-12%	?
O=C(CSC1=NCCS1)c1ccc2c(c1)OCCO2	nt	nt	nt	-5	nt	nt	nt	nt	nt
CC(C)(C)c1cc(Cl)ccc1OCCOCCN1CCCC1	-7%	11%	0%[11.5 µM]	-7	6%	-4%	nt	nt	nt
CC(C)=CCc1c2c(c3occ(-c4ccc(O)c(O)c4)c(=O)c3c1O)C=CC(C)(C)O2	-6%	19%	nt	-2	-14%	52µM*	0	-12%	45µM*
CC(=O)N1CCc2c(sc3c2c(=O)n(-c2ccccc2Cl)c(=O)n3Cc2cccc(C)c2)C1	-2%[57.1 µM]	1%	nt	4	9%[57.1 µM]	32µM*	1	20µM*	16µM*
O=C(NC1CCCC1)C(c1ccccc1)N(Cc1ccco1)C(=O)Cc1cccs1 (stereo not given)	0%	3%	2%	-4	-6%	?	-5	2%	28µM*
CC(CCc1ccco1)NC(=O)c1ccc(Cl)c(S(C)(=O)=O)c1 (stereo not given)	nt	nt	nt	-2	nt	nt	nt	nt	nt
